# Experimental data published in PubChem BioAssay (NCATS).
# Inconclusive results are not listed. A call without a number means that no potency is given here. The source made the active and inactive calls. Calls come from the whole dose curve; as a rule, active = well fitted cell-killing curve with a large enough effect; inconclusive = small, poorly fitted or top-dose-only effect; inactive = flat fitted curve, though single readings scatter.
# Assay: Cell Viability - LYMP2-020 (AID 986); note: nearly all actives have a fitted effect of over 55% in size
# Details: series mostly up to 92.2 µM
# How it was run: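 Luminescent ATP signal (CellTiter-Glo, 30 min at room temperature) is the read-out after 24 h compound treatment of lymphoblastoid cells at 37 C. AC50 values come from Hill-equation fits across concentrations.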
# Potency is the fitted concentration of half-maximal effect.
row,Structure (SMILES),Potency
1,Nc1ccc2cc3ccccc3cc2c1,inactive
2,CN(C)c1ccc(C2(c3ccc(N(C)C)cc3)OC(=O)c3cc(N(C)C)ccc32)cc1,inactive
3,Cc1cc(Nc2ccc(O)cc2)ccc1N,39.8 µM (active)
4,Cc1cc(O)c(C(C)(C)C)cc1Sc1cc(C(C)(C)C)c(O)cc1C,31.6 µM (active)
5,C=C(C)c1ccccc1,inactive
6,O=C1OC2(c3cc(Br)c(O)c(Br)c3Oc3c2cc(Br)c(O)c3Br)c2c(Cl)c(Cl)c(Cl)c(Cl)c21,inactive
7,C=CC(=O)OCCOCCOC(=O)C=C,15.8 µM (active)
8,O=C1OC(O)C(C(Cl)Cl)=C1Cl (centres undefined),25.1 µM (active)
9,CNc1ccc(O)cc1,3.98 µM (active)
10,CC(=O)Nc1ccc(C(=O)CCl)cc1,5.01 µM (active)
11,CCC(C)Nc1ccc(NC(C)CC)cc1 (centres undefined),5.01 µM (active)
12,O=C=Nc1ccc(Cc2ccc(N=C=O)cc2)cc1,inactive
13,c1ccc2c(c1)ccc1cc3c(ccc4ccccc43)cc12,inactive
14,c1ccc2c(c1)-c1cccc3c1c-2cc1ccccc13,inactive
15,O=[N+]([O-])c1cc([N+](=O)[O-])c2ccc(S(=O)(=O)O)cc2c1O,inactive
16,O=Cc1ccc(Cl)c(Cl)c1,inactive

# Assay: Cell Viability - LYMP2-022 (AID 987); note: nearly all actives have a fitted effect of over 55% in size
# Details: LYMP2-022 lymphoblastoid cell viability; series mostly up to 92.2 µM
# How it was run: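 qHTS: human lymphoblastoid cells 2500/well; 5 hr 37 C; cpd added; 24 hr 37 C; CellTiter-Glo, 30 min RT; luminescence. AC50 via Hill fit; tetraoctylammonium bromide positive ctrl.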
row,Structure (SMILES),Potency
1,Nc1ccc2cc3ccccc3cc2c1,inactive
2,CN(C)c1ccc(C2(c3ccc(N(C)C)cc3)OC(=O)c3cc(N(C)C)ccc32)cc1,inactive
3,Cc1cc(Nc2ccc(O)cc2)ccc1N,31.6 µM (active)
4,Cc1cc(O)c(C(C)(C)C)cc1Sc1cc(C(C)(C)C)c(O)cc1C,31.6 µM (active)
5,C=C(C)c1ccccc1,inactive
6,C=CC(=O)OCCOCCOC(=O)C=C,12.6 µM (active)
7,O=C1OC(O)C(C(Cl)Cl)=C1Cl (centres undefined),15.8 µM (active)
8,CNc1ccc(O)cc1,3.16 µM (active)
9,CC(=O)Nc1ccc(C(=O)CCl)cc1,3.98 µM (active)
10,CCC(C)Nc1ccc(NC(C)CC)cc1 (centres undefined),2.51 µM (active)
11,O=C=Nc1ccc(Cc2ccc(N=C=O)cc2)cc1,inactive
12,c1ccc2c(c1)ccc1cc3c(ccc4ccccc43)cc12,inactive
13,c1ccc2c(c1)-c1cccc3c1c-2cc1ccccc13,inactive
14,O=[N+]([O-])c1cc([N+](=O)[O-])c2ccc(S(=O)(=O)O)cc2c1O,inactive
15,O=Cc1ccc(Cl)c(Cl)c1,inactive

# Assay: Cell Viability - LYMP2-024 (AID 988); note: nearly all actives have a fitted effect of over 60% in size
# Details: LYMP2-024 lymphoblastoid cell viability; series mostly up to 92.2 µM
# How it was run: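 Steps: seed 2500 cells/well, 5 hr 37 C; add compound, 24 hr 37 C; add CellTiter-Glo, 30 min room temperature; read luminescence. AC50 derived by Hill modelling of concentration-dependent ATP loss.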
row,Structure (SMILES),Potency
1,Nc1ccc2cc3ccccc3cc2c1,inactive
2,CN(C)c1ccc(C2(c3ccc(N(C)C)cc3)OC(=O)c3cc(N(C)C)ccc32)cc1,inactive
3,Cc1cc(Nc2ccc(O)cc2)ccc1N,25.1 µM (active)
4,Cc1cc(O)c(C(C)(C)C)cc1Sc1cc(C(C)(C)C)c(O)cc1C,39.8 µM (active)
5,C=C(C)c1ccccc1,inactive
6,O=C1OC2(c3cc(Br)c(O)c(Br)c3Oc3c2cc(Br)c(O)c3Br)c2c(Cl)c(Cl)c(Cl)c(Cl)c21,inactive
7,C=CC(=O)OCCOCCOC(=O)C=C,12.6 µM (active)
8,O=C1OC(O)C(C(Cl)Cl)=C1Cl (centres undefined),12.6 µM (active)
9,CNc1ccc(O)cc1,2.51 µM (active)
10,CC(=O)Nc1ccc(C(=O)CCl)cc1,3.16 µM (active)
11,CCC(C)Nc1ccc(NC(C)CC)cc1 (centres undefined),2 µM (active)
12,O=C=Nc1ccc(Cc2ccc(N=C=O)cc2)cc1,inactive
13,c1ccc2c(c1)ccc1cc3c(ccc4ccccc43)cc12,inactive
14,c1ccc2c(c1)-c1cccc3c1c-2cc1ccccc13,inactive
15,O=[N+]([O-])c1cc([N+](=O)[O-])c2ccc(S(=O)(=O)O)cc2c1O,inactive
16,O=Cc1ccc(Cl)c(Cl)c1,inactive

# Assay: Cell Viability - LYMP2-026 (AID 989); note: nearly all actives have a fitted effect of over 50% in size
# Details: LYMP2-026 lymphoblastoid cell viability, qHTS; series mostly up to 92.2 µM
# How it was run: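 Luminescent ATP signal (CellTiter-Glo, 30 min room temperature) measures viable lymphoblastoid cells after 24 hr compound treatment at 37 C. Decreased ATP reflects acute toxicity; AC50 values come from Hill-equation modeling.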
row,Structure (SMILES),Potency
1,Nc1ccc2cc3ccccc3cc2c1,inactive
2,CN(C)c1ccc(C2(c3ccc(N(C)C)cc3)OC(=O)c3cc(N(C)C)ccc32)cc1,inactive
3,Cc1cc(Nc2ccc(O)cc2)ccc1N,50.1 µM (active)
4,Cc1cc(O)c(C(C)(C)C)cc1Sc1cc(C(C)(C)C)c(O)cc1C,25.1 µM (active)
5,C=C(C)c1ccccc1,inactive
6,O=C1OC2(c3cc(Br)c(O)c(Br)c3Oc3c2cc(Br)c(O)c3Br)c2c(Cl)c(Cl)c(Cl)c(Cl)c21,inactive
7,C=CC(=O)OCCOCCOC(=O)C=C,20 µM (active)
8,C/C=C1\C(=O)C[C@H]2[C@@H]3CCC4=CC(=O)CC[C@]4(C)[C@H]3CC[C@]12C,inactive
9,O=C1OC(O)C(C(Cl)Cl)=C1Cl (centres undefined),25.1 µM (active)
10,CNc1ccc(O)cc1,7.94 µM (active)
11,CC(=O)Nc1ccc(C(=O)CCl)cc1,7.94 µM (active)
12,CCC(C)Nc1ccc(NC(C)CC)cc1 (centres undefined),7.94 µM (active)
13,O=C=Nc1ccc(Cc2ccc(N=C=O)cc2)cc1,inactive
14,c1ccc2c(c1)ccc1cc3c(ccc4ccccc43)cc12,inactive
15,c1ccc2c(c1)-c1cccc3c1c-2cc1ccccc13,inactive
16,O=[N+]([O-])c1cc([N+](=O)[O-])c2ccc(S(=O)(=O)O)cc2c1O,inactive
17,O=Cc1ccc(Cl)c(Cl)c1,inactive
